According to PubChem BioAssay (NCATS):
Values joined by “and” are separate entries in the source; they are usually repeats but may differ in a detail not shown here. Equal entries are not always repeated. Results filed as inconclusive are left out. A number with no mark means an inactive call. Active and inactive are the calls of the source. Calls follow the shape of the dose curve; as a rule, active = well fitted curve in the direction sought with a large enough effect; inconclusive = small, poorly fitted or top-dose-only effect, or another doubt; inactive = no such curve, though single readings can be large; an effect the other way counts as inactive or inconclusive.

Columns and labels:
[1] = Viability qHTS for spleen associated tyrosine kinase inhibitor (SYKi) naive MV4-11 cells (AID 1963823); also: nearly all actives have a fitted effect of over 40% in size
How it was run: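 Cells: MV4-11, SYK inhibitor naive, 500 per well. Treatment: library compounds, 72 hr, 37 C, 5% CO2. Read-out: CellTiter-Glo luminescence after 10 min RT.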

[2] = Viability qHTS for spleen associated tyrosine kinase inhibitor (SYKi) drug resistant MV4-11 cells (AID 1963824); also: nearly all actives have a fitted effect of over 35% in size
How it was run: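 SYK inhibitor-resistant MV4-11 AML cells, 500 per well, added to predispensed compounds and incubated 72 hr at 37 C, 5% CO2. Viability measured by CellTiter-Glo luminescence after 10 min at room temperature.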

[3] = Quantitative highthroughput screen to assess conditional lethalithy of NOMO1 cells grown in RPMI1640 with untreated serum (RPMI+s) (AID 1963876); also: nearly all actives have a fitted effect of over 35% in size;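 as to Viability: 100% = DMSO wells and 0% = empty wells without cells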
How it was run: (§1)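 Each medium arm—HPLM with 10% dialyzed FBS, or RPMI1640 with 5 mM glucose and 10% untreated or dialyzed FBS—was screened against an 11-point, 3-fold compound titration for 48 h at 37 °C, with CellTiter-Glo luminescence as endpoint.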

[4] = Quantitative highthroughput screen to assess conditional lethalithy of NOMO1 cells grown in RPMI1640 with dialyzed fetal bovine serum (RPMI+ds) (AID 1963877); also: nearly all actives have a fitted effect of over 30% in size;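 as to Viability: series mostly up to about 46 µM; 100% = DMSO control wells and 0% = empty wells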
How it was run: as §1

[5] = Quantitative highthroughput screen to assess conditional lethalithy of NOMO1 cells grown in Human Plasma-Like Medium with dialyzed fetal bovine serum (HPLM+ds) (AID 1963878); also: nearly all actives have a fitted effect of over 35% in size;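 as to Viability: 100% = DMSO wells and 0% = empty wells on each plate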
How it was run: as §1

[6] = Quantitative highthroughput screen to assess conditional lethalithy of P12 Ichikawa cells grown in Human Plasma-Like Medium with dialyzed fetal bovine serum (HPLM+ds) (AID 1963879); settings: Potency: viability; also: nearly all actives have a fitted effect of over 35% in size; as to Viability: series mostly up to about 46 µM
How it was run: as §1

[7] = Quantitative highthroughput screen to assess conditional lethalithy of P12 Ichikawa cells grown in RPMI1640 with dialyzed fetal bovine serum (RPMI+ds) (AID 1963880); settings: Potency: P12-Ichikawa viability; also: nearly all actives have a fitted effect of over 35% in size;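 as to Viability: 100% = DMSO wells and 0% = empty wells on each plate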
How it was run: as §1

[8] = Quantitative highthroughput screen to assess conditional lethalithy of P12 Ichikawa cells grown in RPMI1640 with untreated serum (RPMI+s) (AID 1963881); settings: Potency: viability; also: nearly all actives have a fitted effect of over 35% in size;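 as to Viability: series mostly up to about 46 µM; 100% = DMSO wells and 0% = empty wells without cells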
How it was run: as §1

[9] = Quantitative highthroughput screen to assess conditional lethalithy of SEM cells grown in Human Plasma-Like Medium with dialyzed fetal bovine serum (HPLM+ds) (AID 1963882); also: nearly all actives have a fitted effect of over 35% in size; as to Viability: series mostly up to about 46 µM
How it was run: as §1

[10] = Quantitative highthroughput screen to assess conditional lethalithy of SEM cells grown in RPMI1640 with unreated serum (RPMI+s) (AID 1963883); also: nearly all actives have a fitted effect of over 35% in size;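 as to Viability: 100% = DMSO wells and 0% = empty wells without cells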
How it was run: as §1

[11] = Quantitative highthroughput screen to assess conditional lethalithy of SEM cells grown in RPMI1640 with dialyzed fetal bovine serum (RPMI+ds) (AID 1963884); also: nearly all actives have a fitted effect of over 35% in size;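 as to Viability: series mostly up to about 46 µM; 100% = DMSO control wells and 0% = empty wells without cells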
How it was run: as §1

[12] = Cellular viability qHTS for adrenocortical cancer (ACC) cell line SW-13 (AID 1963989); settings: SW-13 ACC cells viability, CellTiter-Glo, 48 h; activity (max response): active compounds read low; also: nearly all actives have a fitted effect of over 65% in size;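 as to activity (max response): cells grown in serum-free medium with ITS supplement; % is scaled to controls: 0 for no effect and ±100 for the full control effect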
How it was run: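 Viability was read as CellTiter-Glo luminescence after 48 h compound treatment (up to 46 uM final) of SW-13 cells grown serum-free; titration curves were fit with a four-parameter logistic model to give IC50 and efficacy.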

[13] = Cellular viability qHTS for adrenocortical cancer (ACC) cell line NCI-H295R (AID 1963990); also: nearly all actives have a fitted effect of over 60% in size
How it was run: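 CellTiter-Glo ATP luminescence, read 48 h after compound addition, measured viability of NCI-H295R adrenocortical cells grown serum-free with ITS. Final concentrations spanned up to 46 uM. Data normalized to DMSO and doxorubicin, fitted for IC50 and maximal response.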
Potency is read from the fitted curve at half-maximal effect.

Row | SMILES | Potency [1] | Potency [2] | Potency [3] | Potency [4] | Potency [5] | Potency [6] | Potency [7] | Potency [8] | Potency [9] | Potency [10] | Potency [11] | activity (max response) [12] [%] | Potency [13] | Potency [12]
1 | CCCCCCCCCCCCCC(=O)N[C@H](CO)[C@H](O)c1ccc([N+](=O)[O-])cc1 | 26.3 µM (active) | 23.5 µM (active) | 2.35 µM (active) | 2.64 µM (active) | 1.66 µM (active) | 3.72 µM (active) | 2.64 µM (active) | 2.35 µM (active) | 1.32 µM (active) | 0.743 µM (active) | 1.32 µM (active) | 0.392 | inactive | –
2 | C#Cc1cccc(Nc2ncnc3cc(OC)c(OCCCCCCC(=O)NO)cc23)c1 | 291 nM (active) and 372 nM (active) | 231 nM (active) and 296 nM (active) | 1.05 µM (active) | 0.662 µM (active) | 0.372 µM (active) | 0.235 µM (active) | 0.166 µM (active) | 0.235 µM (active) | 0.296 µM (active) | 0.209 µM (active) | 0.209 µM (active) | – | 2 µM (active) | 1.78 µM (active)
3 | CCN(CC)CCOc1ccc(Nc2ncc3cc(-c4c(Cl)cccc4Cl)c(=O)n(C)c3n2)cc1 | 0.0661 µM (active) | 0.118 µM (active) | 2.64 µM (active) | 2.96 µM (active) | 2.64 µM (active) | 3.72 µM (active) | 3.32 µM (active) | 2.96 µM (active) | 1.66 µM (active) | 1.05 µM (active) | 2.35 µM (active) | – | 0.794 µM (active) | 1 µM (active)
4 | CC(C)NCC(O)c1ccc(NS(C)(=O)=O)cc1 (stereo not drawn) | inactive | inactive | inactive | inactive | inactive | inactive | inactive | inactive | inactive | inactive | inactive | 2.53 | inactive | –
5 | CCC(=O)NCC[C@@H]1CCc2ccc3c(c21)CCO3 | inactive | inactive | inactive | inactive | inactive | inactive | inactive | inactive | 3.32 µM (active) | 5.26 µM (active) | 5.26 µM (active) | -6.57 | inactive | –
6 | CNC1CCC(N(Cc2cccc(-c3ccncc3)c2)C(=O)c2sc3ccccc3c2Cl)CC1 (stereo not drawn) | 7.31 µM (active) and 5.25 µM (active) | 5.8 µM (active) and 5.25 µM (active) | 3.32 µM (active) | 16.6 µM (active) | 1.48 µM (active) | 1.18 µM (active) | 1.66 µM (active) | 2.09 µM (active) | 1.32 µM (active) | 0.372 µM (active) | 0.833 µM (active) | – | 6.31 µM (active) | 10 µM (active)
7 | CCN(CC)CCNC(=O)c1ccc2nc(-c3ccccc3)c(-c3ccc(CN4CCC(n5c(=O)[nH]c6ccccc65)CC4)cc3)nc2c1 | 2.06 µM (active) and 3.32 µM (active) | 2.59 µM (active) and 3.32 µM (active) | 8.33 µM (active) | 11.8 µM (active) | 2.35 µM (active) | 2.35 µM (active) | 2.64 µM (active) | 4.69 µM (active) | 0.166 µM (active) | 0.0526 µM (active) | 0.166 µM (active) | – | 3.98 µM (active) | 6.31 µM (active)
8 | Cc1onc(-c2ccccc2Cl)c1C(=O)N[C@@H]1C(=O)N2[C@@H]1SC(C)(C)[C@@H]2C(=O)O | inactive | inactive | inactive | inactive | inactive | inactive | inactive | inactive | inactive | inactive | inactive | 0.896 | inactive | –
9 | Cc1nc2c([nH]1)CCN(C(=O)c1ccc(NC(=O)c3ccccc3-c3ccccc3)cc1)c1ccccc1-2 | 18.4 µM (active) | 13.2 µM (active) | inactive | inactive | inactive | inactive | inactive | inactive | inactive | inactive | inactive | -19.1 | inactive | –
10 | Nc1ccccc1NC(=O)c1ccc(CNC(=O)OCc2cccnc2)cc1 | 651 nM (active) and 742 nM (active) | 366 nM (active) and 468 nM (active) | 2.64 µM (active) | 1.66 µM (active) | 1.32 µM (active) | 2.35 µM (active) | 2.35 µM (active) | 2.64 µM (active) | 0.833 µM (active) | 0.743 µM (active) | 0.743 µM (active) | – | 2 µM (active) | 11.2 µM (active)
11 | O=C(NC1CCNCC1)c1[nH]ncc1NC(=O)c1c(Cl)cccc1Cl | 0.59 µM (active) | 0.411 µM (active) | 1.32 µM (active) | 1.18 µM (active) | 1.18 µM (active) | 1.66 µM (active) | 2.35 µM (active) | 1.48 µM (active) | 1.05 µM (active) | 1.32 µM (active) | 1.32 µM (active) | – | 15.8 µM (active) | 1.12 µM (active)
